Test results from PubChem BioAssay AID1851 (National Center for Advancing Translational Sciences (NCATS), 2009).
Several values for one entry are separate records, joined by “and”; a condition that tells them apart may be missing. Equal entries are not always repeated. In all, about 16,000 compounds went through this assay and about 5,100 (32%) were called active. About 25% were inconclusive and are not listed. The list shows a part of the results. Values without a mark were called inactive. The call rests on the fitted dose curve; in most records, active means well fitted curve in the direction sought with a large enough effect; inconclusive means small, poorly fitted or top-dose-only effect, or effect the other way; inactive means no such curve, though single readings can be large or run the other way.

Each compound was assayed against Cytochrome P450 3A4 (Homo sapiens) (UniProt P08684) (assay: Cytochrome panel assay with activity outcomes). Settings: recombinant CYP, pro-luciferin dealkylation, luminescence, p450-cyp3a4; series mostly up to 57.1 µM.
Sequence of Cytochrome P450 3A4 (Homo sapiens) (P08684 whole entry, looked up): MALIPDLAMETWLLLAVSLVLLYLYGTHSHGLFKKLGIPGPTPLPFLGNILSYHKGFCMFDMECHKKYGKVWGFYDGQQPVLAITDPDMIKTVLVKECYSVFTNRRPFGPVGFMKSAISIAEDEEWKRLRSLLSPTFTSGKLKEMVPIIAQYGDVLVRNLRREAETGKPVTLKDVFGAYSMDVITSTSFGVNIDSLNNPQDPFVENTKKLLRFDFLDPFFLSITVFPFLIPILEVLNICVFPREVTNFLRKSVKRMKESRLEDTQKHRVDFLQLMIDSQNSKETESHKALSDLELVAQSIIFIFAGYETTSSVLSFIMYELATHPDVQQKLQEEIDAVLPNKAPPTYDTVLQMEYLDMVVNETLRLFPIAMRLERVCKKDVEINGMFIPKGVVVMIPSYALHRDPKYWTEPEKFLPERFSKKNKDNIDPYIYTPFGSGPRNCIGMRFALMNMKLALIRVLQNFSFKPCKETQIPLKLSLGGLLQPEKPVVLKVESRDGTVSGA
On the % scale 0 is the no-effect control and ±100 the full control effect.

| Structure (SMILES) | AC50 | activity, negative = inhibition |
| --- | --- | --- |
| COC(=O)c1ccc(Oc2nc(N(C)C)nc(N3CCOCC3)n2)cc1 | – | 14.7% [at 11.4 µM] |
| COc1nnc(OC)c2ccccc12 | inactive | – |
| Cn1c(=O)n2n(c1=O)[C@H]1[C@H](O)[C@H]3O[C@H]3C(=O)[C@H]1CC2 | – | -16.9% [at 11.4 µM] |
| COc1ccccc1NC(=O)C1=C(C)Nc2nnnn2C1c1cccc(Br)c1 (configuration not stated) | 2.51 µM (active) | – |
| FC(F)(F)c1cc(-c2ccco2)nc(NCCc2ccccc2)n1 | – | 0.414% [at 2.29 µM] |
| CCC/C=C(\CCC)C(NC(=O)c1cccs1)c1ccc(C(=O)OC)cc1 (configuration not stated) | 1.26 µM (active) | – |
| CCOC(=O)/C(C(N)=NCCCO)=C(/O)c1ccccc1 | inactive | – |
| Cc1cc(Cl)ccc1OCC(=O)Nc1nc(N)nc(N)n1 | – | -4.83% [at 11.4 µM] |
| O=C(CSc1nnc(CNc2ccc(F)cc2)o1)OC1CCCCC1 | 28.2 µM (active) | – |
| NC(=O)NCc1ccc(Cl)cc1 | – | 4.51% [at 11.4 µM] |
| O=C(O)c1cc([N+](=O)[O-])ccc1NCCCc1ccccc1 | inactive | – |
| COc1ccccc1NC(=O)CN1CCC(C(=O)c2ccc(F)cc2)CC1 | – | -1.8% [at 2.29 µM] |
| COc1ccccc1NC(=O)CN1CCN(c2ccccc2F)CC1 | inactive | – |
| O=C(CSc1nnc(-c2cccc(S(=O)(=O)N3CCOCC3)c2)n1C1CCCCCC1)NCc1ccccc1 | 2.51 µM (active) | – |
| COc1ccc(-c2nc3cnc(N4CCOCC4)nc3n(Cc3cccs3)c2=O)cc1 | inactive | – |
| COc1ccc(CCNC(=O)c2ccccc2NC(=O)c2ccco2)cc1OC | 7.08 µM (active) | – |
| N#Cc1cc2nc(O)c(O)nc2cc1[N+](=O)[O-] | inactive | – |
| CCC(=O)OCN1C(=O)C=CC1=O | – | 2.64% [at 11.4 µM] |
| O=C1C(=O)c2ccccc2C(O)=C1C1CCC(c2ccc(Cl)cc2)CC1 (configuration not stated) | – | -8.47% [at 25.6 µM] |
| COCCN(C(=O)c1ccco1)c1nnc(-c2ccc(OC)cc2)s1 | – | -28.3% [at 2.29 µM] |
| CC(C)(C)c1ccc(C(=O)NCCC(=O)NCc2ccco2)cc1 | 14.1 µM (active) | – |
| Cc1cc(S(=O)(=O)NCCN(C)C)c(C)s1 | inactive | – |

| Structure (SMILES) | AC50 | activity, negative = inhibition |
| --- | --- | --- |
| N=C1SCC(=O)N1c1nc(-c2ccccc2)cs1 | – | 0.753% [at 2.29 µM] |
| COCCn1c(=O)c(-c2ccc(F)cc2)nc2cnc(N3CCOCC3)nc21 | inactive | – |
| CN(C)c1ncc2nc(CCc3ccccc3)c(=O)n(Cc3cccs3)c2n1 | 10 µM (active) | – |
| c1cncc(CNc2ncncc2-c2ccc3c(c2)OCO3)c1 | 0.398 µM (active) | – |
| O=S(=O)(NCCCCCCc1ccccc1)c1cccc2c(Cl)cccc12 | 2.51 µM (active) | – |
| COc1ccc(-c2nc3cnc(N4CCNCC4)nc3n(C3CC3)c2=O)cc1 | 10 µM (active) | – |
| NC(=O)c1ccc(-c2ncc(-c3ccccc3)o2)cc1 | inactive | – |
| CCC(CC)C(=O)Nc1cccc(/C(C)=N/NC(=O)c2c(Br)cnn2C)c1 | 14.1 µM (active) | – |
| COc1cc(/C=N/O)cc(Br)c1OCc1cccc(Cl)c1 | 14.1 µM (active) | – |
| Cc1ccc2c(c1)[C@@H]1CN(C)CC[C@@H]1N2S(=O)(=O)c1ccc(F)cc1 | 2 µM (active) | – |
| O=C(O)CC1(CC(=O)O)Nc2ccccc2SC1=O | – | -8.21% [at 11.4 µM] |
| CO[C@@H]1COC(=O)[C@H](C)NC(=O)[C@@H](C)COC(=O)CCC[C@H]1C | – | -21.6% [at 11.4 µM] |
| CCCC[C@@H]1C[C@H]1C(NC(=O)c1ccc(C(F)(F)F)cc1)c1ccc(C(=O)OC)cc1 (some centres not stated) | 5.01 µM (active) | – |
| CC(C)CC(=O)O/N=C1\C(=O)N(c2ccccc2)c2ccccc21 | – | 18.9% [at 2.29 µM] |
| CC/C(=N/Nc1ccccc1)c1cnnc(SC)n1 | 25.1 µM (active) | – |
| O=c1cnc2cnc(Oc3ccccc3)nc2n1CCc1ccccc1 | inactive | – |
| Cc1cccc(NC(=O)c2cc(N3C(=O)CCC3=O)ccc2Cl)n1 | inactive | – |
| Cc1noc(C)c1C(=O)N1CCC2(CCN(Cc3cc(C(F)(F)F)cc(C(F)(F)F)c3)CC2)CC1 | inactive | – |
| CCOc1ccc(/C(O)=C2/C(=O)C(=O)N(CCOCCO)C2c2cccnc2)cc1 (configuration not stated) | inactive | – |
| CCOC(=O)c1ccc(OC(=O)CCCCCN=C(N)N)cc1 | inactive | – |
| COc1ccc(CC(=S)N2CCOCC2)cc1OC | – | -2.8% [at 2.29 µM] |
| NC(=O)CNC(=O)[C@@H]1CC2(CC(c3ccc(Cl)cc3)=NO2)CN1C(=O)c1ccccc1 (some centres not stated) | – | 16.2% [at 2.29 µM] |

| Structure (SMILES) | AC50 | activity, negative = inhibition |
| --- | --- | --- |
| CCN(CC(=O)NCc1cccs1)S(=O)(=O)c1ccc(C(C)C)cc1 | 7.08 µM (active) | – |
| NC(N)=NC(=O)c1nc(Cl)c(N)nc1N | inactive | – |
| COC(=O)Cn1cnc(=O)c(C#N)c1/C=C/N(C)C | inactive | – |
| NC(N)=NC(N)=Nc1ccc(S(=O)(=O)O)cc1 | – | -0.586% [at 11.4 µM] |
| Cc1ccsc1-c1nc(-c2ccccc2)c(-c2ccccc2)[nH]1 | 14.1 µM (active) | – |
| C=CCn1c(SCC(=O)N2CCc3ccccc3C2)nc2ccccc2c1=O | 2.51 µM (active) | – |
| O=C(CCN1C(=O)c2cccc3cccc(c23)C1=O)N1CCN(Cc2ccc3c(c2)OCO3)CC1 | 1 µM (active) | – |
| Clc1ccc2c(c1)C1=C(C(c3ccncc3)O2)C(c2ccc(Br)cc2)n2ncnc2N1 (configuration not stated) | 2.51 µM (active) | – |
| CCOC(=O)N/N=C/c1ccc(F)cc1 | inactive | – |
| CC(C)(C)c1ccc(O)c(CN(Cc2c(O)ccc3ccccc23)C2CCCCC2)c1 | – | -11.1% [at 11.4 µM] |
| O=C1c2ccccc2C(=O)N1CCCCN(C(=O)c1cccc([N+](=O)[O-])c1)c1ccc(Cl)cc1 | 11.2 µM (active) | – |
| CN(Cc1ccco1)c1ncnc2ccc(-c3ccoc3)cc12 | 25.1 µM (active) | – |
| CCN1CCC[C@H]1CNC(=O)c1c(OC)ccc(Br)c1OC | inactive | – |
| FC(F)(F)c1ccccc1-c1nc(NCc2cccnc2)c2ccccc2n1 | 2 µM (active) | – |
| CN(C)CCCN1CCC2(CCC(C(C)(C)C)CC2)CC1 | – | 1.95% [at 11.4 µM] |
| Cc1cccc(C)c1NC(=O)CSc1nc(C)c(CC(=O)c2ccc(Br)cc2)c(C)c1C#N | 5.01 µM (active) | – |
| O=C(O)CCCc1ccc2ccccc2c1 | – | -5.59% [at 11.4 µM] |
| Cc1ccc2nc(-c3ccc(NC(=O)c4ccc(N)cc4)c(S(=O)(=O)O)c3)sc2c1 | – | -13.7% [at 11.4 µM] |
| O=C(CCN1C(=O)C2C3C=CC(C3)C2C1=O)Nc1ccc2ncccc2c1 (configuration not stated) | 2.51 µM (active) | – |
| Cc1ccc2c(C)nc(Nc3nc(CSc4nc5ccccc5[nH]4)cc(=O)[nH]3)nc2c1 | 2.82 µM (active) | – |
| NS(=O)(=O)c1ccc(N=Nc2ccc[nH]c2=O)cc1 | – | -13.7% [at 11.4 µM] |
| CCc1nnc(NC(=O)c2c(C)nn(-c3ccccc3)c2Cl)s1 | – | 4.89% [at 2.29 µM] |

| Structure (SMILES) | AC50 | activity, negative = inhibition |
| --- | --- | --- |
| Cn1cnc([N+](=O)[O-])c1Sc1nc(N)nc2c1ncn2[C@H]1C[C@H](O)[C@@H](CO)O1 | – | -4.33% [at 11.4 µM] |
| COc1ncc2nc(CCc3ccccc3)c(=O)n(C)c2n1 | inactive | – |
| C=CCSc1nc2ccccc2c(=O)n1Cc1ccco1 | – | -25.8% [at 11.4 µM] |
| NCCCCCCNS(=O)(=O)c1cccc2c(Cl)cccc12 | 3.98 µM (active) and 2.51 µM (active) | – |
| COC(=O)[C@@]1(Cc2ccc(F)cc2)[C@H]2c3cc(C(=O)N4CCCC4)n(Cc4ccc(C)o4)c3C[C@H]2CN1C(=O)c1ccccc1 | 3.16 µM (active) | – |
| O=C(Nc1cccc(F)c1)N1CC[C@@]2(CCCN(C(=O)c3cnccn3)C2)C1 | 12.6 µM (active) | – |
| C[C@@H]1CCC[C@H](C)N1NC(=O)c1ccc(Cl)c(S(N)(=O)=O)c1 | inactive | – |
| COc1ccc(NCc2nnc(SCc3ccccc3)n2-c2ccc(OC)cc2)cc1 | 5.01 µM (active) | – |
| CC(=O)OC[C@H]1O[C@@H](O/N=C2/[C@H]3O[C@@H]3[C@@H](O)[C@H]3[C@H]2CCn2c(=O)n(-c4ccccc4)c(=O)n23)[C@H](OC(C)=O)[C@@H](OC(C)=O)[C@@H]1OC(C)=O | – | -17.4% [at 11.4 µM] |
| CC(C)CO/N=C1/C[C@@H](O)[C@@H](O)[C@@H]2[C@@H]3C(=O)N(Cc4ccccc4)C(=O)[C@H]3CC[C@@H]12 | – | -11.8% [at 11.4 µM] |
| NCCCCCCCCCCNS(=O)(=O)c1cccc2c(Cl)cccc12 | 2.51 µM (active) | – |
| O=S(=O)(NCc1cc(-c2ccccc2Cl)no1)c1ccccc1 | inactive | – |
| Nc1ncnc2c1ncn2[C@H]1O[C@@H](C(=O)O)[C@@H](O)[C@H]1O | – | 0.186% [at 11.4 µM] |
| c1ccc2c(Nc3ccncc3)nc(-c3ccc4c(c3)OCO4)nc2c1 | 0.501 µM (active) | – |
| COCCCNC(=O)Cn1nc(-c2ccccc2OC)ccc1=O | inactive | – |
| Cc1cccc(-c2c3c(=O)n(C)c(=O)n(C)c3cn2C2CCCCC2)c1 | 7.94 µM (active) | – |
| COc1ccc(Oc2c(Cl)cnn(-c3ccccc3)c2=O)cc1 | 14.1 µM (active) | – |
| CN(C)C=Nc1ccc2nn(-c3ccccc3)nc2c1 | – | -3.41% [at 2.29 µM] |
| Clc1ccc(CCNc2nc3ccccc3s2)cc1 | 15.8 µM (active) | – |
| O=C(CCC(=O)c1cccs1)OCC(=O)N1CCN(C(=O)c2ccco2)CC1 | – | -6.6% [at 2.29 µM] |
| COC(=O)N1CCC[C@@]2(CCN(c3ccncc3)C2)C1 | 3.98 µM (active) | – |
